# Sampled rows, rich in hits. Any-hit rate of the full collection: about 19%.
# DT40 TDP1 CPT = DT40-hTDP1 cell growth loss with CPT | chicken DT40 Tdp1-/-;hTDP1 cells + 20 nM CPT, ATP luminescence, 48 h | Potency, µM (doses to about 46.2 µM), for inactives: at the top dose activity change, negative = growth inhibition, actives largely listed as inhibitors | 420,000 compounds, 12% hits; also: nearly all actives have a fitted effect of over 55% in size
#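 Chicken DT40 Tdp1-/- cells complemented with human TDP1, 400 cells/well, exposed to compounds plus 20 nM camptothecin for at least 48 h at 37 C; viability read as ATP content by CellTiter-Glo luminescence.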
# HT1080-NT tox = kills 2HG-producing HT-1080-NT fibrosarcoma cells; HT-1080-NT fibrosarcoma viability, CellTiter-Glo ATP luminescence, 48 h; Potency, µM (top dose mostly 46.1 µM), inactives show at the top dose activity, negative = less viability, usual class: cytotoxic; 360,000 compounds, 1.6% hits; AID 686970;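 also: NT is the 2HG producing partner of a matched IDH1 knockdown line; 0% = DMSO-treated cells and -100% = media-only wells without cells; nearly all actives have a fitted effect of over 55% in size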
#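 Read-out is CellTiter-Glo luminescence after 10 minutes at room temperature, following 48 hours' compound treatment of HT-1080-NT cells (750 cells/well, RPMI, 5% FBS, 37 degrees C).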
# HT1080 IDH1KD tx = toxicity to HT-1080 IDH1 knockdown cells (counter line); HT-1080 IDH1 knockdown viability, ATP luminescence, 48 h; Potency, µM (highest dose often 46.1 µM), for inactives: at the highest dose activity, negative = toxicity, usual class: cytotoxic; 360,000 compounds, 2% hits; AID 686971;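 also: 0% = DMSO wells and -100% = cell-free medium wells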
#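 IDH1KD HT-1080 cells, 750/well, RPMI + 5% FBS; compound pinned after 2 h settling; 48 h, 37 °C; CellTiter-Glo luminescence; % activity normalised to DMSO and no-cell wells; curves fitted, classed by r2 and efficacy.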
# KB-V1 cytotox = kills drug-selected multidrug resistant KB-V1 cells; Potency, µM (series often up to 46.1 µM), actives largely listed as cytotoxic; KB-V1 MDR cells viability, CellTiter-Glo, 72 h; 400,000 compounds, 3.4% hits; also: nearly all actives have a fitted effect of over 60% in size
#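 Following 72 h at 37 degrees C with compound, KB-V1 cell viability was read by CellTiter-Glo luminescence, medium being phenol-red-free DMEM plus 10% FBS; concentration-response parameters came from normalized, curve-fitted qHTS data.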
# KB-3-1 tox = KB-3-1 parental cell cytotoxicity. KB-3-1 viability, CellTiter-Glo ATP luminescence, 72 h. Potency, µM (doses to about 46.1 µM), usual class: cytotoxic. 400,000 compounds, 1.4% hits; also: nearly all actives have a fitted effect of over 60% in size
#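 Luminescent ATP read-out (CellTiter-Glo) measures survival of drug-naive KB-3-1 cells after 72 h compound exposure at 37 °C. Titration series was screened from lowest to highest concentration, with DMSO vehicle plates as background controls.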
# TDP1 cell noCPT = qHTS for Inhibitors of human tyrosyl-DNA phosphodiesterase 1 (TDP1): qHTS in cells in absence of CPT | DT40 Tdp1-/- hTDP1 cells, no CPT, ATP luminescence, 48 h | AID 686978, 2013 | 420,000 compounds, 15% hits | Potency, µM (highest dose often 46.2 µM), inactives show top-dose activity change, negative = growth inhibition, hits mostly inhibitors; also: nearly all actives have a fitted effect of over 55% in size
#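 DT40 Tdp1-/-;hTDP1 cells, no CPT (DMSO vehicle only), 400 cells/well; compounds pin-transferred; ≥48 hr, 37 °C; CellTiter-Glo 30 min RT dark, luminescence read.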
# * hit, by the source's call; i = inactive; u = inconclusive; x = no result shown. Calls follow the shape of the dose curve; as a rule, active = well fitted curve in the direction sought with a large enough effect; inconclusive = small, poorly fitted or top-dose-only effect, or another doubt; inactive = no such curve, though single readings can be large; an effect the other way counts as inactive or inconclusive. Unless noted, % is scaled to controls: 0 for no effect and ±100 for the full control effect; potency is read from the fitted curve at half-maximal effect.
SMILES,DT40 TDP1 CPT,HT1080-NT tox,HT1080 IDH1KD tx,KB-V1 cytotox,KB-3-1 tox,TDP1 cell noCPT
CC(C)n1c(=S)[nH]c2cc(Cl)ccc21,-19%,-10%,-5%,u,i,u
Cc1cc(C(=O)NCc2cccc(Cl)c2)c2ccccc2n1,-23%,-10%,-22%,u,i,u
CCOC(=O)c1c(NC(=O)CCC(=O)N(CC)CC)sc2c1CC(C)(C)OC2,u,3%,u,u,i,u
COc1ccc(-c2nc(CS(=O)CC(=O)NCCCN3CCOCC3)c(C)o2)cc1OC (stereo not given),u,-4%,0%,i,i,-29%
O=C(COc1ccc(Cl)cc1)Nc1sc2c(c1C(=O)Nc1cccc(Cl)c1)CCCC2,18µM*,x,x,x,x,7.3µM*
Cc1ccc(S(=O)(=O)NCc2ccncc2)c(C)c1C,1.8µM*,-20%,u,u,u,1.3µM*
CC(=O)Nc1cccc(-c2cccc3nccn23)c1,-1%,17%,4%,i,i,-29%
CC1(C(=O)NS(=O)(=O)C2CC2)CCN(C(=O)c2cccc(Cl)c2)C1 (stereo not given),-22%,12%,u,i,i,2%
C[C@@H]1CN([C@@H](C)CO)C(=O)CCCn2nncc2CO[C@@H]1CN(C)S(=O)(=O)c1cccs1,13%,13%,6%,i,i,u
CCCCOc1ccc(/C=C/C(=O)OCC(=O)N2CC(=O)Nc3ccccc32)cc1OCC,u,-8%,u,u,i,u
O=S(=O)(c1ccccc1)c1nc(-c2ccc(F)cc2)oc1NCC1CCCO1 (stereo not given),6%,2%,2%,3.7µM*,i,u
CC(C)Oc1ccccc1OCCCOc1cccc2cccnc12,u,-4%,-30%,u,i,21µM*
COc1ccc(-c2cc(C)no2)cc1S(=O)(=O)NCc1ccco1,u,x,x,u,i,u
Cc1noc(C)c1-c1nc(NCCN2CCOCC2)c2ccccc2n1,-3%,x,x,x,x,-6%
N#Cc1c(N)oc(-c2ccco2)c1-c1ccco1,u,-1%,-1%,i,i,16µM*
Cc1ccc(-c2nn3c(C)nnc3c3ccccc23)cc1S(=O)(=O)NC(C)c1ccccc1 (stereo not given),u,u,u,i,u,18µM*
CCOc1ccc(-c2csc(NNC3=NCCCCC3)n2)cc1,10µM*,-6%,-13%,i,i,21µM*
Cc1ccc(CNC(=O)COC(=O)c2ccc(Cl)c(N)c2)cc1,23µM*,17%,5%,i,i,-10%
CC(=O)c1c(O)c(C)c(O)c2c1OC1=CC(=O)/C(=C(/C)N)C(=O)C12C (stereo not given),15µM*,-4%,u,u,u,8.2µM*
CCNc1nc2c(c(=O)n(C)c(=O)n2C)n1CCCc1ccccc1,12µM*,-27%,-15%,u,u,5.8µM*
CC1=C(/C=C/C(C)=C/C=C/C(C)=C/C=C/C=C(C)/C=C/C=C(C)/C=C/C2=C(C)C[C@@H](O)CC2(C)C)C(C)(C)C[C@H](O)C1,15µM*,x,x,x,x,15µM*
CCc1nn(C(C)C(=O)NCCN2CCN(c3cccc(C)c3C)CC2)c(=O)c2cc3occc3n12 (stereo not given),u,u,u,i,u,16µM*
